Assay results as given in PubChem BioAssay.
Active and inactive are the calls of the source. How the calls were made is not given here.

experiment: P. aeruginosa biofilm formation inhibitors, primary screen, strain PAO1, LB-PBS medium, absorbance 600 nm (AID 1176); further: test concentration not given here; details: P. aeruginosa PAO1 growth/biofilm, A600, 12 h; higher = more signal

z-score, inactive:
COCC(=C=CC[C@H](O)c1ccc(CO)o1)CCO -0.165
CCCCCN1CC=CC23O[C@@H]4/C=C\CCCOC(=O)C4[C@H]2C(=O)N(C(C)CO)[C@@H]3C1=O (stereo partly specified) 0.398
COc1ccc([Si](C)(C)[C@@H]2[C@@H](CCO)O[C@]3(C(=O)N(Cc4cccc(NC(=O)[C@H](C)O)c4)c4ccccc43)[C@H]2C)cc1 1.25
Cc1ccc(S[C@]2(C(=O)NCc3ccccc3)CC(=O)N(C3CCCCC3)[C@@H]2c2ccc(CO)cc2I)cc1 0.82
CC(C)c1ccc(NN2C(C(O)c3ccc(F)cc3)C=CC3C(=O)N(c4ccccc4)C(=O)C32)cc1 (stereo unspecified) 1.36
COC(=O)[C@@]1(Cc2ccccc2)[C@H]2c3cc(C(=O)N4CCCC4)n(CCc4ccccn4)c3C[C@H]2CN1C(=O)c1ccccc1 -0.126
CCCN1C(=O)[C@]2(Cc3ccccc31)N=C(c1ccc(OCCCO)cc1)O[C@@H]2c1ccccc1 0.0279
O=C1[C@H]2C=C(I)[C@H](C[C@@H]2OCCOCCO)[C@@]12CO2 0.224
CCCCCCc1nc(Cc2cc(OC)c(OC)c(OC)c2)cc2c1[Si](C(C)C)(C(C)C)OC2 -0.215
COC(=O)C(CC#Cc1ccc2c(c1)[C@]1(C(=O)N2)[C@H](c2ccc(O)cc2)N2[C@H](c3ccccc3)[C@H](c3ccccc3)OC(=O)[C@H]2[C@@H]1C(=O)NC[C@H](O)c1ccccc1)C(=O)OC 0.87
COCCOC(=O)N1C(=O)[C@@]2(c3cc(C#CC4=CCCCC4)ccc31)[C@H](c1ccccc1OCCO)N1[C@H](c3ccccc3)[C@H](c3ccccc3)OC(=O)[C@H]1[C@@H]2C(=O)N1CCN(c2ncccn2)CC1 1.56
